The whole screen tested about 3,200 compounds, of which about 300 (9.4%) showed activity. Many of the other results were omitted from the sample, so actives are more common in it than they were.
Test system: A673/TR/shEF
Assay: cell viability (LOESS-normalised, relative to median of negative controls) (log2 ratio); higher = more viable cells (less compound effect), active = hit call of the paper (over 3 MAD below the median)
Conditions: treatment time: 72 h
How it was run: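 Viability of A673/TR/shEF Ewing sarcoma cells was determined by CellTiter-Glo luminescence. The cells, at 1,500 per well in 384-well plates, were grown with or without doxycycline from 24 h before compound addition to switch on EWS-FLI1 shRNA knockdown, then exposed for three days to library compounds at two or more concentrations or to DMSO controls. Signals were LOESS-corrected plate by plate, normalised to the negative-control median and log2-transformed.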

[1] = 0.25 µM, library screen: screen1, EWS-FLI1 expression: high (no doxycycline)
[2] = 0.25 µM, library screen: screen1, EWS-FLI1 expression: low (doxycycline-induced shRNA knockdown)
[3] = 2.5 µM, library screen: screen1, EWS-FLI1 expression: high (no doxycycline)
[4] = 2.5 µM, library screen: screen1, EWS-FLI1 expression: low (doxycycline-induced shRNA knockdown)
[5] = 0.25 µM, library screen: screen2, EWS-FLI1 expression: high (no doxycycline)
[6] = 0.25 µM, library screen: screen2, EWS-FLI1 expression: low (doxycycline-induced shRNA knockdown)
[7] = 2.5 µM, library screen: screen2, EWS-FLI1 expression: high (no doxycycline)
[8] = 2.5 µM, library screen: screen2, EWS-FLI1 expression: low (doxycycline-induced shRNA knockdown)
[9] = 0.103 µM, library screen: screen3, EWS-FLI1 expression: high (no doxycycline)
[10] = 0.103 µM, library screen: screen3, EWS-FLI1 expression: low (doxycycline-induced shRNA knockdown)
[11] = 0.308 µM, library screen: screen3, EWS-FLI1 expression: high (no doxycycline)
[12] = 0.308 µM, library screen: screen3, EWS-FLI1 expression: low (doxycycline-induced shRNA knockdown)
[13] = 0.926 µM, library screen: screen3, EWS-FLI1 expression: high (no doxycycline)
[14] = 0.926 µM, library screen: screen3, EWS-FLI1 expression: low (doxycycline-induced shRNA knockdown)
[15] = 2.8 µM, library screen: screen3, EWS-FLI1 expression: high (no doxycycline)
[16] = 2.8 µM, library screen: screen3, EWS-FLI1 expression: low (doxycycline-induced shRNA knockdown)
[17] = 8.3 µM, library screen: screen3, EWS-FLI1 expression: high (no doxycycline)
[18] = 8.3 µM, library screen: screen3, EWS-FLI1 expression: low (doxycycline-induced shRNA knockdown)
[19] = 25 µM, library screen: screen3, EWS-FLI1 expression: high (no doxycycline)
[20] = 25 µM, library screen: screen3, EWS-FLI1 expression: low (doxycycline-induced shRNA knockdown)
[21] = 0.025 µM, library screen: screen1, EWS-FLI1 expression: high (no doxycycline)
[22] = 0.025 µM, library screen: screen1, EWS-FLI1 expression: low (doxycycline-induced shRNA knockdown)
[23] = 25 µM, library screen: screen1, EWS-FLI1 expression: high (no doxycycline)
[24] = 25 µM, library screen: screen1, EWS-FLI1 expression: low (doxycycline-induced shRNA knockdown)

Measured: cell viability (log2)

CC1=C(C(=O)OCC2CCCO2)C(c2coc3ccccc3c2=O)C2=C(CCCC2=O)N1 (centres undefined)
inactive: [1] 0.0728 | [2] 0.022 | [3] 0.00147 | [4] 0.0061

COc1ccc2c(c1)OC1CC1(c1ccccc1OC)C2=O (centres undefined)
inactive: [1] 0.0685 | [2] 0.0535 | [3] 0.0294 | [4] 0.0412

COc1ccc(OC)c(CN2CCN(Cc3ccco3)CC2)c1
inactive: [1] 0.136 | [2] 0.00829 | [3] 0.0712 | [4] 0.0546

C=C1C[C@]23C[C@@]1(O)CC[C@H]2[C@@]12C=C[C@H](O)C(C)(C(=O)O1)[C@H]2[C@@H]3C(=O)O
inactive: [1] 0.0797 | [2] -0.049 | [3] 0.109 | [4] 0.00256

CC(C)C[C@H](NC(=O)[C@H](O)[C@H](N)Cc1ccccc1)C(=O)O
inactive: [5] 0.14 | [6] 0.0402 | [7] 0.0931 | [8] 0.0118

CC(C)C[C@H](NC(=O)[C@@H](O)[C@H](N)Cc1ccccc1)C(=O)O
inactive: [5] 0.185 | [6] -0.00499 | [7] 0.106 | [8] 0.0581

CC(C)C[C@H](NC(=O)[C@H](Cc1ccccc1)NC(=O)c1cnccn1)B(O)O
active: [9] -0.242 | [11] -2.56 | [12] -0.914 | [13] -3.95 | [14] -1.75 | [15] -4.24 | [16] -4.06 | [17] -4.26 | [18] -3.84 | [19] -4.26 | [20] -4.16
inactive: [10] -0.0845

O=C(Nc1ccccc1Cl)C1c2ccccc2Oc2ccccc21
inactive: [1] 0.0923 | [2] 0.0427 | [3] 0.118 | [4] 0.00942

COC1CCC2(C)C(CCC3C2CCC2(C)C(C(C)CCCC(C)C)CCC32)C1 (centres undefined)
inactive: [1] -0.00918 | [2] 0.0236 | [3] 0.0903 | [4] 0.091

CCN1CCCC(OC(=O)C(c2ccccc2)c2ccccc2)C1 (centres undefined)
inactive: [1] 0.0616 | [2] 0.0736 | [3] 0.223 | [4] -0.0423

CCCCOc1ccc(OCCCN2CCOCC2)cc1
inactive: [1] 0.172 | [2] 0.0279 | [3] 0.124 | [4] 0.0578

CCCCCCCCCC(=O)NC(CN1CCOCC1)C(O)c1ccccc1 (centres undefined)
active: [5] -0.53 | [6] -0.533 | [7] -1.39 | [8] -2.57

Cc1ccc(C(=O)NCCSc2ccccn2)cc1
inactive: [1] 0.109 | [2] 0.00816 | [3] 0.117 | [4] -0.0564

Cn1cnnc1SCC(=O)N1c2ccccc2C(C)(c2ccccc2)CC1(C)C (centres undefined)
inactive: [1] 0.078 | [2] 0.058 | [3] 0.127 | [4] 0.198

C[C@@H]1CC[C@H]2[C@](C)(CO)[C@@H](O)CC[C@]2(C)[C@@]12CC[C@@](CO)(CCO)O2
inactive: [1] 0.0457 | [2] -0.0603 | [3] 0.0942 | [4] 0.112

CC(C)(C)c1onc(OCP(=O)(O)O)c1CC(N)C(=O)O (centres undefined)
inactive: [5] -0.0656 | [6] 0.0767 | [7] 0.0137 | [8] 0.0837

N=C(N)c1ccc(N)cc1
inactive: [5] 0.132 | [6] 0.0859 | [7] 0.0987 | [8] 0.121

CCOC(=O)c1ccc(N)cc1
inactive: [1] 0.113 | [2] 0.151 | [3] 0.0778 | [4] 0.18

N=C1C=CC(=C(c2ccc(N)cc2)c2ccc(N)cc2)C=C1
active: [1] -0.412 | [2] -0.563 | [3] -3.76 | [4] -3.35

CC(C)c1c(O)c(-c2cc3c(c(C(C)C)c2O)CCC2C(C)(C)CCCC32C)cc2c1CCC1C(C)(C)CCCC21C (centres undefined)
inactive: [1] 0.108 | [2] 0.109 | [3] 0.0993 | [4] 0.112

COc1c(C)c2c(c(O)c1C/C=C(\C)CCC(=O)OCCN1CCOCC1)C(=O)OC2
inactive: [9] 0.051 | [10] 0.0315 | [11] 0.00041 | [12] 0.00916 | [13] -0.00635 | [14] 0.0426 | [15] 0.0529 | [16] 0.0135 | [17] -0.0785 | [18] 0.0651
active: [19] -0.48 | [20] -0.33

COc1c(C)c2c(c(O)c1C/C=C(\C)CCC(=O)O)C(=O)OC2
inactive: 0.025 µM, library screen: screen2, EWS-FLI1 expression: high (no doxycycline) 0.0161 | 0.025 µM, library screen: screen2, EWS-FLI1 expression: low (doxycycline-induced shRNA knockdown) 0.0434 | [9] 0.108 | [10] 0.173 | [1] 0.047 | [2] -0.0419 | [5] 0.0974 | [6] 0.108 | [11] 0.00407 | [12] 0.0569 | [13] 0.0822 | [14] 0.0245 | [3] 0.0367 | [4] 0.00349 | [7] 0.137 | [8] -0.00198 | [15] 0.147 | [16] 0.096 | [17] -0.0618 | [18] -0.0369
active: 25 µM, library screen: screen2, EWS-FLI1 expression: high (no doxycycline) -0.533 | 25 µM, library screen: screen2, EWS-FLI1 expression: low (doxycycline-induced shRNA knockdown) -0.259 | [19] -0.488 | [20] -0.403

COC1=C(OC)C(=O)C(C/C=C(\C)CC/C=C(\C)CC/C=C(\C)CC/C=C(\C)CC/C=C(\C)CC/C=C(\C)CC/C=C(\C)CC/C=C(\C)CC/C=C(\C)CCC=C(C)C)=C(C)C1=O
inactive: [1] 0.0717 | [2] 0.153 | [3] 0.193 | [4] 0.233

C(#CC12CC3CC(CC(C3)C1)C2)CN1CCOCC1
inactive: [1] 0.0887 | [2] 0.0273 | [3] 0.163 | [4] 0.0455

Brc1ccccc1CN1CCN(Cc2ccco2)CC1
inactive: [1] 0.15 | [2] 0.0476 | [3] 0.0744 | [4] 0.0303

Cn1c(=O)[nH]c(=O)c2[nH]cnc21
inactive: [1] 0.136 | [2] -0.0262 | [3] 0.111 | [4] 0.0112

C=C(C)C1COc2cc3oc(=O)ccc3cc2O1 (centres undefined)
inactive: [1] 0.0489 | [2] 0.0843 | [3] 0.0665 | [4] 0.127

COc1ccc2c(c1)OC[C@@H](Cc1ccc(OC)c(OC)c1)[C@H]2O
inactive: [1] 0.0776 | [2] -0.01 | [3] 0.0904 | [4] -0.0561

C[N+]1(C)C2CC[C@H]1CC(OC(=O)C(O)c1ccccc1)C2 (some centres undefined)
inactive: [1] 0.0981 | [2] 0.0981 | [3] 0.164 | [4] -0.0226

O=c1oc2cc3occc3cc2c2oc3cc4c(cc3c12)OCO4
inactive: [1] 0.103 | [2] -0.01 | [3] 0.0469 | [4] 0.0004

OC[C@@H](O)C(O)[C@H](O)CO
inactive: [1] 0.179 | [2] 0.0545 | [3] 0.145 | [4] 0.0215

O=C(O)c1cc(O)ccc1O
inactive: [1] 0.00691 | [2] 0.0897 | [3] 0.0219 | [4] 0.0883

O=C(O)c1cc(NCc2cc(O)ccc2O)ccc1O
0.324: [1]
inactive: [21] 0.268 | [22] -0.135 | [2] 0.0214 | [4] -0.0017 | [24] 0.0315
active: [3] -0.24 | [23] -0.388

O=C(O)c1cc(N(Cc2ccccc2O)Cc2cc(O)ccc2O)ccc1O
inactive: [21] 0.17 | [22] 0.0496 | [1] 0.173 | [2] 0.132 | [3] 0.0556 | [4] 0.0297 | [23] 0.0931 | [24] 0.144

Cc1ccc(NC(=O)c2ccc(CN3CCN(C)CC3)cc2)cc1Nc1nc(-c2cccnc2)cs1
inactive: [9] 0.122 | [10] 0.0762 | [11] 0.0521 | [12] 0.0956 | [13] 0.0749 | [14] 0.0933 | [15] 0.0638 | [16] 0.131 | [17] 0.061 | [18] 0.0802 | [20] 0.154
active: [19] -0.709

Cc1ccncc1Nc1ncccc1C(=O)Nc1ccc(C2(C#N)CCCC2)cc1
inactive: [9] 0.0267 | [10] 0.0194 | [11] 0.0111 | [12] -0.0325 | [13] -0.00588 | [14] -0.00768 | [15] -0.00204 | [16] -0.0249 | [17] 0.00934 | [18] -0.0211 | [19] -0.0197 | [20] 0.0222

O=C(NCO)c1cccnc1
0.28: [1]
inactive: [2] 0.147 | [3] 0.255 | [4] 0.103

Cc1cn(-c2cc(NC(=O)c3ccc(C)c(Nc4nccc(-c5cccnc5)n4)c3)cc(C(F)(F)F)c2)cn1
inactive: [9] 0.0821 | [10] 0.114 | [11] 0.0305 | [12] 0.0807 | [13] 0.00582 | [14] 0.101 | [15] -0.0305 | [16] 0.116 | [17] 0.0184 | [18] 0.0705 | [19] -0.057 | [20] 0.0892

Cc1ccc(NC(=O)c2ccc(CN3CCN(C)CC3)cc2)cc1Nc1nccc(-c2cccnc2)n1
inactive: [9] 0.102 | [10] 0.119 | [11] 0.178 | [12] 0.125 | [13] 0.121 | [14] 0.129 | [15] 0.135 | [16] 0.128 | [17] 0.122 | [18] 0.126 | [20] 0.146
active: [19] -0.195

Nc1ccccc1NC(=O)c1ccc(CNc2nccc(-c3cccnc3)n2)cc1
inactive: [9] 0.0488 | [10] 0.158 | [11] 0.0583 | [12] 0.0629 | [13] -0.0966 | [14] 0.141 | [16] 0.00492
active: [15] -0.554 | [17] -1.39 | [18] -0.431 | [19] -3.23 | [20] -1.08

Reference: the supplement of paper PMC6089552
